# High-throughput results (PubChem BioAssay)
# HT1080-NT tox: kills 2HG-producing HT-1080-NT fibrosarcoma cells; AID 686970; Potency, µM (doses to about 46.1 µM), hits mostly cytotoxic; HT-1080-NT fibrosarcoma viability, CellTiter-Glo ATP luminescence, 48 h; hit rate 1.6% among 360,000;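 further: NT is the 2HG producing partner of a matched IDH1 knockdown line; nearly all actives have a fitted effect of over 55% in size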
#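 Toxicity toward the 2HG-producing NT line was scored as %Activity, normalised to DMSO and no-cell wells, from CellTiter-Glo luminescence after 48 hours' treatment.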
# HT1080 IDH1KD tx: kills HT-1080 cells with IDH1 knockdown. HT-1080 IDH1 knockdown viability, ATP luminescence, 48 h. Potency, µM (series often up to 46.1 µM), actives largely listed as cytotoxic. hit rate 2% among 360,000. AID 686971
#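 Luminescent ATP read-out (CellTiter-Glo, 10 min at room temperature) after 48 h compound exposure at 37 °C gave viability of IDH1-knockdown HT-1080 cells. Activity was normalised to DMSO and cell-free wells, then fitted as concentration-response curves.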
# IL-1B inflam inh: inhibitors of inflammasome signaling (IL-1 beta secretion) | THP-1 LPS/ATP IL-1B secretion, AlphaLISA, 16 h; hits give low values | activity change, % at 57.5 µM | hit rate 4.7% among 360,000; in the data active means activity change below about -50%; inconclusive means mostly about -30% to -49%
#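 Secreted IL-1B measured by AlphaLISA bead assay after 16 h compound exposure of THP-1 cells; compounds (final up to 57.5 uM) added 1 h before LPS (250 ng/mL) and ATP (1.25 mM) stimulation; lower signal means less secretion.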
# DT40 TDP1 no CPT: qHTS for Inhibitors of human tyrosyl-DNA phosphodiesterase 1 (TDP1): qHTS in cells in absence of CPT; DT40 Tdp1-/- hTDP1 cells, no CPT, ATP luminescence, 48 h; Potency, µM (highest dose often 46.2 µM), usual class: inhibitors; hit rate 15% among 420,000; further: nearly all actives have a fitted effect of over 55% in size
#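 Stably hTDP1-transfected Tdp1-null chicken DT40 cells were treated with library compounds minus camptothecin and grown for at least 48 hr at 37 °C, after which cellular ATP was quantified by luminescence.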
# DT40 TDP1 CPT: DT40-hTDP1 cell growth loss with CPT. Potency, µM (titrated, usually from 46.2 µM), actives largely listed as inhibitors. hit rate 12% among 420,000. AID 686979. chicken DT40 Tdp1-/-;hTDP1 cells + 20 nM CPT, ATP luminescence, 48 h; further: nearly all actives have a fitted effect of over 55% in size
#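 Chicken DT40 Tdp1-/- cells complemented with human TDP1, 400 cells/well, exposed to compounds plus 20 nM camptothecin for at least 48 h at 37 C; viability read as ATP content by CellTiter-Glo luminescence.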
# Hits are given with their value; n = inactive; u = inconclusive; x = no result shown; [ ] = dose if it differs, or a comment. An excerpt weighted towards active compounds, which were near 19% of everything screened. Unless noted, the call rests on the fitted dose curve; in most records, active means well fitted curve in the direction sought with a large enough effect; inconclusive means small, poorly fitted or top-dose-only effect, or another doubt; inactive means no such curve, though single readings can be large; an effect the other way counts as inactive or inconclusive.
SMILES,HT1080-NT tox,HT1080 IDH1KD tx,IL-1B inflam inh,DT40 TDP1 no CPT,DT40 TDP1 CPT
CCCSc1nnc(NC(=O)CCc2ccccc2)s1,n,n,n,n,n
COC(=O)Cn1cc(/C=C/c2cc[n+](C)cc2)c2ccccc21,n,n,n,u,u
CC(NC(=O)CNC(=O)c1ccc2c(c1)OCO2)c1ccc(S(N)(=O)=O)cc1 (stereo not drawn),n,n,n,n,n
COc1cc(C(=O)OCC(=O)Nc2cccc(S(=O)(=O)N3CCCC3)c2)ccc1OCC(C)C,n,n,n,u,u
O=C(COc1ccccc1C(=O)NCC1CCCO1)Nc1ccc(Cl)cc1Cl (stereo not drawn),n,n,n,u,15µM
CC(C(=O)Nc1ccccc1Br)c1ccc([N+](=O)[O-])cc1 (stereo not drawn),n,n,n,n,n
O=C1Cc2cc(S(=O)(=O)N3CCCCC3)cc3c2N1CCC3,x,x,x,n,n
Cc1ccc(CSC2=Nc3ccccc3C3=NC(CCC(=O)NC4CCCCC4)C(=O)N23)cc1 (stereo not drawn),x,x,x,u,23.1µM
CC(=O)Oc1ccccc1C1=NN(C(=O)/C=C/c2ccccc2)C(c2ccccc2)C1 (stereo not drawn),n,n,n,18µM,u
COc1ccc(Cc2nn3c(-c4ccccc4Br)nnc3s2)cc1,n,n[9.24 µM],-85,u,u
CCN(CC)c1ccc(S(=O)(=O)N2CCOCC2)cc1NC(=O)Nc1ccccc1,n,n,n,20.6µM,u
Cc1cc(C)n(CCC(=O)N/N=C/c2c(O)ccc3ccccc23)n1,u,u,n,4.6µM,5.8µM
CC1Cc2ccccc2N1C(=O)CN(C)CC(=O)Nc1ccc(F)cc1 (stereo not drawn),n,n,n,u,u
CCOc1ccc(NC(=O)N2CCN(c3nc4ccccc4s3)CC2)cc1,n,n,n,u,n
CC(C)Oc1cccc(NC(=O)C2(C)CCN2C(=O)C(C)C)c1 (stereo not drawn),n,n,n,n,n
O=C(Nc1cccc(-c2cccc(Cl)c2)c1)C1CCN(Cc2ccc(CO)o2)CC1,16.4µM,16.4µM,-81.0,u,u
COc1ccc(N2C(=O)[C@@H]3C[C@H]2CN3Cc2cccn2-c2nccs2)cc1Cl,x,x,x,u,n
COc1ccc(N2CCN(C(CNS(=O)(=O)c3ccc(OC)c(C)c3)c3ccco3)CC2)cc1 (stereo not drawn),x,x,x,23µM,u
COCc1nc2ccccc2n1Cc1cccc(C)c1,n,n,n,u,u
CCOC(=O)CCNC(=O)N1CCCC(CCC(=O)N(C)CCc2ccccn2)C1 (stereo not drawn),n,n,n,n,n
CCOc1ccc(CCN2C(=O)C(=O)N([C@@H](CC(C)C)CN3CCC[C@H]3CN3C(=O)C(=O)NC[C@@H]3CC(C)C)C[C@@H]2Cc2ccc(O)cc2)cc1,n,u,-71.8,u,16.4µM
COc1cccc(CC(O)CC2c3c(cc4c(c3OC)OCO4)CCN2C)c1 (stereo not drawn),n,n,n,15µM,21µM
O=C(COC(=O)c1cccc(S(=O)(=O)N2CCCC2)c1)Nc1ccc(Cl)cc1,n,n,n,n,n
CN1C(=O)OC2(C)CCc3ccccc3C12C (stereo not drawn),n,n,n,n,n
CSc1ccc(/C=C/C(=O)c2ccc(O)cc2)cc1,u,u,-79,n,18µM
SMILES,HT1080-NT tox,HT1080 IDH1KD tx,IL-1B inflam inh,DT40 TDP1 no CPT,DT40 TDP1 CPT
COc1cccc(CNC(=O)C(C)n2ccc3cc(S(=O)(=O)N4CCCCCC4)ccc32)c1 (stereo not drawn),n,n,n,14.6µM,5.17µM
CCCn1c(C)cc(C(=O)COC(=O)c2ccc(Cl)c(S(=O)(=O)N3CCCC3)c2)c1C,n,n,n,14.6µM,23.1µM
CCc1nc2c(OCCC3CCCCC3)cccn2c1N(C)C(=O)COc1ccccc1,n,n,n,u,16µM
Cc1nc(NC(=O)c2ccc(OCC(C)C)cc2)sc1Cc1ccc2c(c1)OCO2,n,u,n,16.4µM,u
O=S(=O)(c1nccs1)N1CCN(c2nc(-c3cccs3)nc3ccccc23)CC1,n,n,x,11.2µM,u
CCOc1ccc(S(=O)(=O)N2CCN=C2c2ccccc2)c(C)c1C,n,n,n,23µM,16µM
CCOC(=O)[C@]12CCC=C1N(Cc1ccc(Cl)cc1Cl)C(=O)[C@H](CC(=O)NCc1ccccc1)C2,u,u,-64,23µM,u
Cc1oc2c(cc(NS(=O)(=O)c3cccs3)c3ccccc32)c1C(=O)OC(C)C,n,n,n,u,u
CCOCCCNC(=O)c1cnc2sc(N3CCCCC3)nn2c1=O,x,x,x,n,n
COc1cc(-c2nc(-c3ccc(NC(=O)c4ccc(Br)o4)cc3)no2)cc(OC)c1OC,u,u,n,16.4µM,13µM
Cc1cc(C)cc(-n2ccnc2SCC(=O)Nc2nc3ccc(C)cc3s2)c1,x,x,x,n,n
Cc1ccnc(Nc2nc3ccccc3o2)n1,u,u,n,20.6µM,u
COc1ccc([C@H]2C[C@H](O)[C@@H](n3cc(-c4ccc(F)cc4)nn3)CN2CC2CCCCC2)cc1,n,n,n,u,n
COc1cccc(N/C(=N/C(=S)Nc2ccc(C)cc2C)Nc2nc(C)cc(C)n2)c1,u,u,n,18µM,u
Cc1cc(C)n2nc(C(=O)N/N=C/c3c4ccccc4cc4ccccc34)nc2n1,u,u,n,21µM,23µM
O=C(N/N=C/c1cccnc1)c1ccc([N+](=O)[O-])cc1,n,n,n,n,n
O=C(NC(=S)Nc1ncc(Br)cc1Br)c1ccccc1,n,n,n,u,u
COc1ccc(C=C2CS(=O)(=O)CC(=Cc3ccc(OC)cc3)C2=O)cc1,u,3.7µM,-107,1.3µM,1.8µM
C=CCNC(=O)/C(C#N)=C\c1cc(Cl)c(O)c(OCC)c1,n,n,n,n,n
CN(CC(=O)NC(=O)NCc1ccccc1)CC(=O)Nc1ccc(Cl)c(Cl)c1,n,u,n,u,25.9µM
Cn1cccc1/C=C1\CCC/C(=C\c2cccn2C)C1=O,n,n,u,29µM,u
CC(C)C[C@H]1CN(CCCC[C@H]2CNC(=O)C(=O)N2CCc2ccc(O)cc2)C(=O)C(=O)N1CCc1ccccc1,n,u,n,n,n
CN(C)c1ccc(C2CC(c3cccc(NS(C)(=O)=O)c3)=NN2C(=O)c2ccccc2)cc1 (stereo not drawn),n,n,-58,u,n
CCOc1ccccc1CNC(=O)CCNS(=O)(=O)c1ccc2[nH]c(=O)oc2c1,n,n,n,n,n
COc1ccc(Cc2nc3c4c(ncn3n2)Oc2c(ccc3ccccc23)C4c2ccc(OC)c(OC)c2)cc1 (stereo not drawn),n,n,n,u,n
Cc1c(/C(O)=C2/C(=O)C(=O)N(Cc3cccnc3)C2c2ccccn2)cnn1-c1ccccc1 (stereo not drawn),n,n,n,n,n
